# Compound activity: PubChem, several laboratories
# Only some compounds are listed: those with a hit (about 3% of all), similar ones and a draw of the others.
# TROY signal inh – inhibitors of TROY-driven NF-kB signaling, primary screen, Q293 LMP1-TROYcd cells, NF-kB luciferase, uHTS; Q293 LMP1-TROYcd NF-kB luciferase reporter, 4 h; inhibition, % at 10 µM; 0.98% of 360,000 active;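 active = compounds whose plate-normalised and pattern-corrected inhibition of the luciferase reporter signal at the single screening dose is 50% or more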
# MITF act – activators of MITF-driven TRPM1 promoter reporter, primary screen, cell-based, SK-MEL-5, luciferase, single point. SK-MEL-5 TRPM1-promoter luciferase, 24 h; % of positive control, neutral wells = 0. activation, % at 12.5 µM. 0.75% of 300,000 active. AID 588334, 2011;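 active = mean activation of at least 80% with every replicate also reaching 80%; inconclusive = mean reaches 80% but some replicate falls short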;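 also: 0% = neutral control wells and 100% = parthenolide positive control wells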
# TWEAK Fn14 block – inhibitors of TWEAK-Fn14 signaling, primary screen, luciferase reporter cells, uHTS; TWEAK-stimulated Fn14 reporter cells, luciferase luminescence, 8 h; inhibition, % at 10 µM; 2% of 360,000 active; in the data active = inhibition above about 50%
# LMP1 NFkB inh – EBV LMP1-driven NF-kappaB luciferase reporter inhibitors, primary screen, cell-based, luminescence, single point; LMP1-induced NF-kappaB luciferase reporter cells; inhibition, % at 12.5 µM; 0.69% of 350,000 active; AID 504558, 2011; in the data active = inhibition above about 41%; inconclusive = no clear call, values can overlap the other calls;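 also: 0% = neutral control wells and 100% = reference inhibitor control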
# TRPM1 prom inh – inhibitors of MITF-dependent TRPM1 promoter reporter, primary screen, cell-based, SK-MEL-5, single point, luciferase; SK-MEL-5 TRPM1 promoter luciferase, 24 h; inhibition, % at 12.5 µM; 0.83% of 330,000 active; AID 488899, 2010;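 active = mean inhibition across replicates of 60% or more, whatever share of single replicates reaches that level; inconclusive = some that reach 60%, reason not given; inactive = mean inhibition across replicates below 60%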
# LGR2 antag – inhibitors of bursicon-induced LGR2 CRE-luciferase signal, primary screen, cell-based, HEK293, CRE-luciferase reporter, bursicon stimulation; Drosophila bursicon receptor LGR2 (rickets); bursicon-stimulated, 4 h; 0.35% of 380,000 active; inhibition, % at 9.99 µM;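 active = drop in luminescence signal, shown as inhibition above about 50% in the replicate tests, limit read from the data, passing the limit was not always enough; inconclusive = probably only some replicates passing the limit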;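 also: agonist challenge used bursicon conditioned medium at about half maximal strength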
# * marks the source's active call; other numbers are inactive results; ? = inconclusive; . = not tested or not shown.
SMILES,TROY signal inh,MITF act,TWEAK Fn14 block,LMP1 NFkB inh,TRPM1 prom inh,LGR2 antag
CO[C@H]1CN(C)C(=O)c2cc(NC(=O)c3ccc(F)cc3)ccc2OC[C@@H](C)N(Cc2cocn2)C[C@@H]1C,.,.,.,.,.,-10
Cc1cc(OCC(=O)Nc2ccc3c(c2)OCCO3)cc(C)c1Cl,-38,-9,-4,1,11,.
C=C(C(=O)c1ccccc1)C(c1ccccc1)C(C)C(=O)c1ccccc1 (stereo not given),-14,-7,51*,-45,10,25
COc1ccc(NC(=O)Nc2ccc3c(c2)[C@@H]2C[C@H](CC(=O)NCc4ccccn4)O[C@@H](CO)[C@@H]2O3)cc1,.,.,.,.,.,-4
CO[C@@H]1CN(C)C(=O)c2ccc(NS(=O)(=O)c3ccc(Oc4ccccc4)cc3)cc2OC[C@H](C)NC[C@@H]1C,.,.,.,.,.,-16
C[C@@H]1CN([C@@H](C)CO)C(=O)c2cc(C#CC3CC3)cnc2O[C@@H]1CN(C)C(=O)C1CCCCC1,.,.,.,.,.,-4
COc1ccc(/C=N/NC(=O)c2cc(C)n(-c3ccccc3)c2C)cc1OC,62*,34,14,6,-29,-17
CCOC(=O)c1nn(-c2ccc3c(c2)OCO3)cc1O,-6,90*,-16,-6,-83,.
CC=Cc1ccc2n(c1=O)C[C@H]1[C@H](CO)[C@@H](C(=O)NCc3ccc(F)cc3)N(CC)[C@@H]21 (mixture of isomers),.,.,.,.,.,7
CC(=O)c1cccc(Nc2nc(-c3cccnc3)cs2)c1,-10,.,7,-17,-67,-40
O=C(COc1ccccc1)N/N=C/c1ccc([N+](=O)[O-])o1,-64,-64,15,-6,68*,-5
Cc1cc(=O)oc2c(C)c(OCC(=O)N(C)C)ccc12,2,.,-4,42*,0,1
CCCCn1c(=N)n(CCOc2ccc(C)cc2)c2ccccc21,14,-65,-6,-1,64*,-18
CN(C)CC(=O)Nc1ccc2c(c1)[C@@H]1C[C@H](CC(=O)NCCN3CCCCC3)O[C@H](CO)[C@@H]1O2,.,.,.,.,.,1
Cc1cc2c(cc1C)N(C(=O)CCl)CCN2C(=O)CCl,19,-94,3,0,94*,-10
CCCCCCNC(=O)O[C@H]1Cn2c(=O)ccc(=O)n2[C@@H]2CN(S(=O)(=O)c3ccc(C)cc3)C[C@]12O,13,.,89*,8,.,38
Cc1ccc(C(C)C)c(OCC(=O)Nc2sc3c(c2C#N)CC(C)(C)NC3(C)C)c1,47,.,50*,1,-1,.
[O-]/C(=C(\C(=S)Nc1cccc2ccccc12)[n+]1ccccc1)c1ccc(OC(F)F)cc1,82*,-12,43,-11,11,-16
CCC(NC(C)C)C(O)c1ccc(O)c2[nH]c(=O)ccc12 (stereo not given),11,6,-17,74*,-1,.
CCSc1ccccc1C(=O)n1nnc2ccccc21,43,-68,72*,-1,69*,21
CSc1ccc(C2NN=C(c3ccccc3)S2)cc1 (stereo not given),51*,.,77*,33,29,84*
COc1ccc(NC(=O)CSc2nnc(C3CC3)n2-c2ccccc2)cc1,-23,-5,-12,2,10,.
COC(=O)c1ccccc1OCCOCCOc1cccc2cccnc12,3,7,-4,3,-7,0
CCCCCCCCCn1ccc(=N)cc1,54*,.,37,29,65*,32
CCOC(=O)c1cnc(-n2nc(C)cc2C)nc1Nc1ccc(O)cc1,51*,-72,30,56*,71*,4
SMILES,TROY signal inh,MITF act,TWEAK Fn14 block,LMP1 NFkB inh,TRPM1 prom inh,LGR2 antag
COc1cccc(-c2ccc([C@@H]3[C@@H](CO)N4C(=O)CN(C(=O)NC(C)C)C[C@H]34)cc2)c1,.,.,.,.,.,17
O=c1[nH]c(-c2cccnc2)nc2sc(-c3ccccc3)cc12,-41,34,-11,-29,-32,-37
O=C(Nc1ccncc1)c1ccc(Cl)c(S(=O)(=O)N2CCCCC2)c1,17,-16,39,14,18,0
C[C@@H]1CCCCO[C@H](CN(C)S(=O)(=O)c2ccccc2)[C@H](C)CN([C@@H](C)CO)C(=O)c2cc(NC(=O)Cc3ccccc3)ccc2O1,.,.,.,.,.,10
C[C@H](CO)N1C[C@H](C)[C@H](CN(C)C)OCc2cn(nn2)CCCC1=O,.,.,.,.,.,7
CCCCn1cnc2sc(-c3ccccc3)cc2c1=O,-53,91*,-6,-30,-85,.
Cc1sc(NC(=O)c2ccco2)nc1-c1ccc2c(c1)CC(C)N2C(=O)C1CC1 (stereo not given),25,-16,46,43*,16,-14
CO[C@@H]1CN(C)C(=O)c2ccc(NC(C)=O)cc2OC[C@H](C)N(C(=O)CN2CCOCC2)C[C@H]1C,.,.,.,.,.,-3
COc1ccc(NC(=O)Nc2ccc3c(c2)[C@H]2C[C@@H](CC(=O)NCc4ccccn4)O[C@@H](CO)[C@H]2O3)cc1,.,.,.,.,.,-9
COc1ccc(NC(=O)N(C)C[C@@H]2Oc3ncc(C#C[C@@H](C)O)cc3C(=O)N([C@@H](C)CO)C[C@H]2C)cc1,.,.,.,.,.,-25
Cc1cccc(OCC(=O)Nc2ccc3c(c2)OCO3)c1C,-39,.,-5,-3,-17,.
CCOC(=O)c1ccc(CNC(=O)c2cc(COc3ccccc3SC)on2)o1,-21,103*,-10,-9,-99,-83
CC(=O)c1c(C)[nH]c(C(=O)OCC(=O)NCc2ccc(Cl)cc2)c1C,37,.,14,14,.,-5
CCCN(C)C[C@@H]1Oc2ncc(-c3cccc(C(=O)N(C)C)c3)cc2C(=O)N([C@@H](C)CO)C[C@@H]1C,.,.,.,.,.,4
COc1ccc(/C=C/C(=O)N2CCN(S(=O)(=O)c3ccccc3)CC2)cc1OC,2,-16,20,-21,16,.
COC(=O)[C@H]1[C@H](CO)[C@H]2Cn3c(ccc(-c4ccccc4OC)c3=O)[C@H]2N1C(=O)c1cccnc1,.,.,.,.,.,10
Cc1cc(C(=O)COC(=O)C2=NNC(=O)CC2)c(C)n1-c1ccccc1,57*,-29,7,0,31,-31
Cc1ccc(NC(=O)c2ccc3c(c2)OCCO3)nc1,29,-13,62*,50*,13,49
C[C@@H]1CCCCO[C@H](CN(C)S(C)(=O)=O)[C@H](C)CN([C@@H](C)CO)C(=O)c2cc(NC(=O)c3ccncc3)ccc2O1,.,.,.,.,.,-9
C=CCn1c(SCc2ccc(C(=O)Nc3nccs3)cc2)nnc1-c1ccc(C)c(Cl)c1,44,-17,92*,6,19,30
Cc1cc(C(=O)COc2ccccc2C(N)=O)c(C)n1CC1CCCO1 (stereo not given),4,-6,15,20,5,15
